# Source: PubChem
# A selection: hits, their analogues and other compounds. The true share with any hit is near 1.7%.
# TrxR1 substrate – is turned over as a substrate by rat TrxR1; O89049; purified TrxR1 substrate turnover, NADPH consumption readout; Potency, µM (titrated, usually from 114 µM), without a hit: at the highest dose activity change, negative = substrate turnover; actives 0.01% (n = 390,000); note: % is set by controls: 0 for no effect and ±100 for the full control effect; nearly all actives have a fitted effect of over 50% in size
#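 Rat TrxR1, dispensed at 90 nM, was prereduced with 400 uM NADPH (final) for 5 min at ~22 deg C, then incubated with compound 15 min before 400 uM selenite. A first-read NADPH fluorescence drop versus no-compound background flagged substrates.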
# rTrxR1 inhibitor – rat TrxR1 inhibition; O89049; recombinant rTrxR1, NADPH fluorescence consumption, selenite substrate; Potency, µM (highest dose often 114 µM), for inactives: top-dose activity change, negative = inhibition, most hits filed as inhibitors; actives 1% (n = 390,000); note: % is set by controls: 0 for no effect and ±100 for the full control effect; nearly all actives have a fitted effect of over 65% in size
#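 Rat TrxR1 (90 nM in the dispensed reagent) was pre-reduced with 400 uM NADPH for 5 min at room temperature, then incubated with compound for 15 min. After 400 uM selenite was added, NADPH fluorescence (Ex 340/Em 450 nm) was followed for 8 min.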
# GRP78 ERSR act – ER stress response induction in glioma | U87-MG GRP78 promoter luciferase reporter, 16 h | actives 0.02% (n = 420,000) | Potency, µM, for inactives: at the top dose activation, actives largely listed as activators; note: series mostly up to about 76 µM; % of control where 0% means no effect; nearly all actives have a fitted effect of over 35% in size
#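 Stably transfected U87-MG glioma cells carrying a GRP78-based luciferase sensor; 16 h compound incubation. Luminescence end-point read 10 min after Bright-Glo addition at room temperature.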
# 12-LOX inh – ALOX12 (human) lipoxygenase inhibition; P18054; purified 12hLO, xylenol orange hydroperoxide absorbance; Potency, µM (top dose mostly 108 µM), for the others: at the top dose activity change, negative = inhibition, usual class: inhibitors; actives 1.1% (n = 580,000); note: % is set by controls: 0 for no effect and ±100 for the full control effect
#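 Purified human 12hLO at 150 nM in 25 mM Hepes, 0.01% Triton X-100, pH 7.0, preincubated 15 min at room temperature with compound. Reaction started with 40 uM arachidonic acid, 30 min at room temperature. Hydroperoxide measured by Fe-xylenol orange, 573/405 nm absorbance ratio.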
# Apoferritin bind – candidate novel general anesthetic via apoferritin binding; apoferritin/1-aminoanthracene competitive binding, fluorescence; Potency, µM (series often up to 77.5 µM), for inactives: at the highest dose activity change, negative = displacement, most hits filed as inhibitors; actives 0.074% (n = 350,000); AID 485281; note: % is set by controls: 0 for no effect and ±100 for the full control effect; nearly all actives have a fitted effect of over 20% in size
# Target sequence (P02791 2-175 limits assumed): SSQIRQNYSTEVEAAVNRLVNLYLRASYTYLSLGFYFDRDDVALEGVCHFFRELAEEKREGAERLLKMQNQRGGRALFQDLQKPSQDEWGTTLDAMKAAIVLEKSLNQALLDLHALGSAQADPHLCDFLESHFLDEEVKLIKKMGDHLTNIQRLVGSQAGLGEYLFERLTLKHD
#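 Apoferritin-based anesthetic binding model; compound displacement of fluorescent 1-AMA measured as endpoint fluorescence after 10 minutes at room temperature, scaled to free-ligand and complex controls.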
# mIDH1 inhibitor – human IDH1 R132H inhibition. AID 602179. IDH1-R132H enzyme, NADPH consumption, diaphorase/resazurin fluorescence. Potency, µM (top dose mostly 76.6 µM), for inactives: top-dose activity change, negative = inhibition, usual class: inhibitors. actives 0.093% (n = 390,000); note: % is set by controls: 0 for no effect and ±100 for the full control effect; nearly all actives have a fitted effect of over 65% in size
# Target sequence (O75874 whole entry R132H, stated change not applied): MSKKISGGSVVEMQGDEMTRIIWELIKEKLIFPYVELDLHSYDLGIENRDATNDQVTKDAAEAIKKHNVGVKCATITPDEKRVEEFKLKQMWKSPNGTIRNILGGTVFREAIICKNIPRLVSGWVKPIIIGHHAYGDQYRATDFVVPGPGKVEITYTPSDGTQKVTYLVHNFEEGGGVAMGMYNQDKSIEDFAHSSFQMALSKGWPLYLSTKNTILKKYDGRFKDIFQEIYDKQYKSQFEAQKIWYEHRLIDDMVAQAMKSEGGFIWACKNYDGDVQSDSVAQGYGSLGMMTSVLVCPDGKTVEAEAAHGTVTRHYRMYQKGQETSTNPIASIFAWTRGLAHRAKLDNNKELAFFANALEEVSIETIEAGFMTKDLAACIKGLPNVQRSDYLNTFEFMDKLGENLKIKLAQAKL
#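 IDH1-R132H (0.5 ug/mL) preincubated 30 min with compound, then NADPH (0.016 mM) and alpha-KG (2 mM) added; 80 min at RT, pH 7.5. Remaining NADPH coupled via diaphorase/resazurin to fluorescence (540/590 nm); concentration-response curves normalized to no-enzyme control.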
# An asterisk follows results filed as active; u = inconclusive; x = no result given; ! = not confirmed by another sample; [ ] = remark or other dose. Calls come from the whole dose curve; as a rule, active = well fitted curve in the direction sought with a large enough effect; inconclusive = small, poorly fitted or top-dose-only effect, or another doubt; inactive = no such curve, though single readings can be large; an effect the other way counts as inactive or inconclusive. Potency is the fitted concentration of half-maximal effect.
SMILES,TrxR1 substrate,rTrxR1 inhibitor,GRP78 ERSR act,12-LOX inh,Apoferritin bind,mIDH1 inhibitor
O=C(COc1ccccc1)N1[C@H]2CC[C@@H]1c1cnc(-c3ccc(F)cc3)nc1C2,x,x,x,2.1%,x,x
COc1ccc(CCNCc2cccc(Br)c2)cc1,x,x,x,1.26µM*,x,x
COc1ccc2c(C)c(CC(=O)N3CCN(CCc4ccccn4)CC3)c(=O)oc2c1,x,x,x,0.0%,x,x
Cc1ncc2c(n1)C[C@@H]1CC[C@H]2N1S(=O)(=O)Cc1ccccc1,x,x,x,23.4%,x,x
C[N+]1(C)C2CC[C@H]1CC(OC(=O)C(CO)c1ccccc1)C2 (stereo partly drawn),-1.8%,9.3%,-2.4%,-8.4%,x,8.9%
O=C(c1cc2cc(F)ccc2[nH]1)N1CCC2(CC1)OCCO2,-0.2%,13.6%,2.4%,4.4%,-1.5%,-10.5%
COc1cc(/C=C2\C(=O)NC(=O)N(c3ccccc3)C2=O)cc(OC)c1O,-15.3%,25.1µM*,-4.6%,u,-15.0%,-2.7%
COc1cncc(CN2CCC3(CC2)C(=O)Nc2cc(OC4CCCC4)c(OC)cc23)c1,x,x,x,80.2%[176 µM],x,x
Cc1ccc(/C=C2/C(=O)NC(=O)N(Cc3ccc(F)cc3)C2=O)o1,x,x,x,9.0%,-3.3%,x
CN1CCCC12Cc1ccccc1CN(C(=O)Cc1cccc(Cl)c1)C2 (stereo not drawn),x,x,x,7.8%[6.33 µM],x,x
O=S(=O)(NC[C@H]1C[C@@H]2CCN1C[C@@H]2CN1CCOCC1)c1ccc(Cl)cc1,x,x,x,-2.0%[176 µM],x,x
C#CCN1CCN(Cc2ccc(OC)c(OC)c2)CC1,x,x,x,1.7%,x,x
CC[C@H]1CN2CC[C@H]1C[C@@H]2COC(=O)Nc1ccc(C(C)(C)C)cc1,x,x,x,44.7µM*,x,x
COCCN1CCN(C(=O)C2C(C)(C)C2(C)C)[C@H]2CS(=O)(=O)C[C@H]21,x,x,x,28.7%,x,x
N#C/C(=C/c1ccc(O)c(O)c1)C(N)=S,u,u,-2.8%,x,x,x
CCOc1cncc(/C=C/CCNC)c1,x,x,-5.9%,17.8µM*,8.0%,x
CCn1nccc1C(=O)N1CCC2(CC1)c1nccn1-c1ccccc1CN2C,x,x,x,58.0%,x,x
c1ccc(C2CNC2)cc1,x,x,x,3.6%[12.5 µM],x,x
O=C1NC(=O)C2(CCCc3ccc(N(CCCl)CCCl)cc32)N1 (stereo not drawn),2.8%,20µM*,1.6%,u,x,-2.1%
CN(C)c1c([N+](=O)[O-])cc(N2C(=O)C=CC2=O)cc1[N+](=O)[O-],0.4%,2.82µM*,-4.6%,x,x,2.3%
Cc1ccc(C(=O)N2[C@H]3CC[C@@H]2c2cnc(-c4ccc(F)cc4)nc2C3)cn1,x,x,x,39.8µM*,x,x
C=C(C)C(Cc1c(OC)ccc(C(=O)/C=C/c2ccc(O)cc2)c1O)OO (stereo not drawn),-9.1%,-1.9%,6.8%,20µM*,x,u
O=C1NC(=O)C(=Cc2c(Cl)cccc2Cl)C(=O)N1,-3.3%,12.6µM*,-1.5%,u,x,2.7%
Cc1ccc(S(=O)(=O)Oc2ccccc2C=C2C(=O)N(C)C(=O)N(C)C2=O)cc1,-2.6%,50.1µM*,19.8%,44.7µM*,-14.6%,-0.3%
COc1cc(/C=C2\C(=O)NC(=O)N(c3ccccc3)C2=O)c([N+](=O)[O-])cc1OC,6.6%[57.1 µM],7.08µM*,-5.0%,u,-15.2%,8.4%
SMILES,TrxR1 substrate,rTrxR1 inhibitor,GRP78 ERSR act,12-LOX inh,Apoferritin bind,mIDH1 inhibitor
CCCCCCn1c(O)c(C=NCCN2CCOCC2)c(=O)[nH]c1=O,0.5%,14.8%,-0.2%,17.3%,-17.6%,5.9%
c1ccc(-c2nc(N3CCOCC3)s[n+]2-c2ccccc2)cc1,-9.8%,-33.9%,-2.0%,31.6µM*,-6.2%,1.4%
COc1cccc2c1ccn2CC(=O)NCC1(CC(=O)O)CCCCC1,x,x,x,-3.4%,x,x
Cc1ccc(N2C(=O)NC(=O)/C(=C/c3ccc(OC(=O)c4cccs4)cc3)C2=O)cc1,-1.9%,31.6µM*,0.3%,44.7µM*,-23.8%,9.1%
C=C1[C@@H](C)[C@H]2[C@H](Cc3ccccc3)NC(=O)[C@]23OC(=O)/C=C/[C@H](O)CCC[C@@H](C)C/C=C/[C@H]3[C@@H]1O,3.8%,50.1µM*!,-2.2%,1.5%,3.3%,-6.0%
C=CCOC(=O)C1=C(C)OC(N)=C(C(=O)OCC)C12C(=O)Nc1ccccc12 (stereo not drawn),x,x,x,2.1%,x,x
O=C(N/N=C/c1c(O)n(CCC2=CCCCC2)c(=S)[nH]c1=O)c1ccccc1,-14.6%,-20.7%,0.6%,28.2µM*,-16.2%,-0.5%
COC1CC2C=C(C)C=CC=CC(=O)NC(c3ccccc3)CC=CCCC(O)CC(=O)C2=C1O (stereo not drawn),x,x,-11.5%,6.1%,x,x
C[C@@H]1[C@@H](CC(C[C@H]2O[C@@H]3O[C@]4(C)CC[C@@H]5[C@H](C)CC[C@@H]([C@H]2C)[C@@]35OO4)C[S+](=O)([O-])c2ccc(COC(=O)N(C)C)cc2)O[C@@H]2O[C@]3(C)CC[C@H]4[C@H](C)CC[C@@H]1[C@@]24OO3 (stereo partly drawn),x,x,x,-27.0%[57.4 µM],x,x
O=C1NC(=O)N(c2ccc(Cl)cc2)C(=O)/C1=C\c1ccc(Sc2nc3ccccc3[nH]2)o1,8.0%[57.1 µM],12.6µM*,3.6%,8.91µM*,-6.7%,-9.1%
CCOc1cc(C=C2C(=O)NC(=O)NC2=O)ccc1OCC(=O)N1CCOCC1,-1.4%,u,1.6%,-28.9%,-6.7%,2.0%
Cc1ccc(/C=C2\C(=O)NC(=O)N(Cc3ccccc3Cl)C2=O)o1,-0.5%,u,0.3%,31.6µM*,-14.2%,-7.5%
CN(C)c1ccc2c(c1)N=C(c1ccco1)OP2(=S)N1CCOCC1 (stereo not drawn),-5.7%,-2.9%,7.7%,20µM*,-8.8%,4.1%
CCOC(=O)c1c(-n2c(C)cc(/C=C3\C(=O)NC(=O)N(C)C3=O)c2C)sc2c1CCCC2,-9.5%,-33.7%,-2.3%,u,-10.4%,u
COc1ccc(CNCCc2c(C)[nH]c3ccc(OC)cc23)c(F)c1,x,x,x,1.58µM*,x,x
COc1cc(C=C2C(=O)NC(=O)NC2=O)ccc1OS(=O)(=O)c1ccccc1[N+](=O)[O-],4.7%,6.31µM*,1.0%,u,-11.9%,3.6%
COc1ccccc1NC(=O)Nc1ccc2n(c1=O)C[C@H]1C[C@@H]2CN(C2CCOCC2)C1,x,x,x,12.6µM*,x,x
C[N+](C)(C)CC1CCC1,x,x,x,28.2µM*,x,x
CCCCCC1CC(CC#CCN2CCOCC2)C(=O)O1 (stereo not drawn),-3.2%,44.7µM*,-4.2%,u,1.2%,7.7%
CC(Nc1ccc([N+](=O)[O-])c2nonc12)c1ccccc1Cl (stereo not drawn),x,x,x,30.7%,x,x
COc1ccc(CCNCc2ccc(Br)cc2)cc1,x,x,x,22.4µM*,x,x
